# Source: PubChem BioAssay (several laboratories)
# An excerpt weighted towards active compounds, which were near 27% of everything screened.
# CYP2C9 act: activators of human CYP2C9; P11712; recombinant CYP2C9, luciferin-H conversion, luminescence; stronger effect = higher value; factor 1 = untreated enzyme, 0 = blocked; activation factor at 5 µM; 96,000 tested, 1.4% active; AID 1024;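 active = activation factor of 2 or more for CYP2C9 at a 5 µM dose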;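 also: 0 = sulfaphenazole-blocked wells and 1 = vehicle-only wells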
# CYP2C19 inh: inhibitors of human CYP2C19. P33261. CYP2C19 Supersomes, luciferin-H EGE luminescence, 30 min. inhibition, % at 5 µM. 96,000 tested, 21% active. AID 778;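 active = CYP2C19 inhibition above a set limit at 5 µM in the primary screen, cut at about 50% in these data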;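 also: plate controls were negative control wells for no effect and 2.5 mM tranylcypromine positive control for full effect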
# Target sequence (P33261 whole entry, looked up): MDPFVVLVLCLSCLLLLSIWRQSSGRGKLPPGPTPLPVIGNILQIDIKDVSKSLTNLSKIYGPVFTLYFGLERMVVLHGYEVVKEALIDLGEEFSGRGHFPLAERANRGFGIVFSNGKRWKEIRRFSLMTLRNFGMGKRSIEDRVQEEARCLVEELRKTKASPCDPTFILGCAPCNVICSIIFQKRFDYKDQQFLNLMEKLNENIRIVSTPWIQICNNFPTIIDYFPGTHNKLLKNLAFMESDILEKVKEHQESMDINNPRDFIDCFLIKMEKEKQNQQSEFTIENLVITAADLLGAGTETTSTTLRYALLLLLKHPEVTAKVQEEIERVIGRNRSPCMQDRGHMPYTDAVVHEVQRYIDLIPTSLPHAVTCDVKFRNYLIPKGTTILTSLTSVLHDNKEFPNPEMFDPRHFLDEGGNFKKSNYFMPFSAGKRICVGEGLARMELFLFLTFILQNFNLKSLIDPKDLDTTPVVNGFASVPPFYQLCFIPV
# Cav32 inh: human Cav3.2 channel inhibition, primary screen; Cav3.2-expressing cells, Fluo-4 calcium fluorescence FDSS; stronger effect = lower value; B-score at 10 µM; 100,000 tested, 4% active;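 active = single-dose well whose peak fluorescence ratio is a statistical outlier from its plate by either plate-standardised score or position-corrected B-score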
# CYP2C19 act: increases human CYP2C19 enzyme activity; P33261; recombinant CYP2C19, luciferin-H EGE luminescence; stronger effect = higher value; 0 = fully inhibited enzyme, 1 = untreated enzyme; activation factor at 5 µM; 96,000 tested, under 10 active; AID 1025;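 active = activation factor of at least 2 at 5 µM in the primary screen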;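 also: 0 = wells with 2.5 mM tranylcypromine and 1 = vehicle-only wells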
# CYP2C9 inh: human CYP2C9 inhibition; P11712; CYP2C9 Supersomes, luciferin-H conversion, luminescence; inhibition, % at 5 µM; 96,000 tested, 20% active; AID 777;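 active = blocking of liver enzyme CYP2C9 beyond about 50% at 5 µM, limit read from the data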
# Starred values were filed as active, the others as inactive; nt = no result given.
SMILES,CYP2C9 act,CYP2C19 inh,Cav32 inh,CYP2C19 act,CYP2C9 inh
OCC[C@@H]1C[C@@H](O)[C@H](O)[C@]2(CCCO2)O1,nt,nt,0.2,nt,nt
COC(=O)C1(C(=O)OC)NOC2C(=O)N(c3ccc(Cl)cc3Cl)C(=O)C21 (stereo unspecified),1.1,4,-0.36,1,-7
O=C(CSc1nccn1-c1ccccc1)N1CCc2ccccc21,0.9,96*,-1.2,0,15
Cc1c(C(=O)O)oc2ccc(S(=O)(=O)N(CC(C)C)CC(C)C)cc12,0.6,-5,1.9,1.1,36
Cc1cc(NC(=O)CN2C(=O)CC(c3ccco3)Sc3ccccc32)no1 (stereo unspecified),nt,nt,-0.062,nt,nt
CCOC(=O)COc1ncn(-c2ccccc2)n1,1.1,-1,2,1,-6
CN(C)c1nc(N)nc(CSc2nnnn2-c2ccc(F)cc2)n1,0.6,76*,0.15,0.2,36
O=C(CN1CCN(S(=O)(=O)c2cc(Cl)ccc2Cl)CC1)Nc1ccc2c(c1)OCCO2,2.2*,54*,nt,0.5,-123
CCCCn1ccnc1C(=O)c1cccc(S(=O)(=O)N2CC(C)CC(C)C2)c1 (stereo unspecified),0.1,79*,-3.7,0.2,90*
CCOC(=O)c1sc(=S)n(-c2ccccc2OC)c1N,0.4,24,-0.2,0.8,56*
Cc1ccc(C)n1-n1c(C)nc2scc(-c3cccs3)c2c1=O,0.3,79*,-3.9*,0.2,71*
Cc1cc(C)c2nc(-c3ccccn3)cc(C(=O)Nc3cc(C)on3)c2c1,0.5,15,-0.59,0.9,46
COC(=O)/C(=C\Nc1ccc(Cl)c2ccccc12)c1ncc(C(F)(F)F)cc1Cl,0.2,33,-0.29,0.7,76*
C=CCNC(=O)c1cccn1-c1ccsc1C(=O)OC,0.9,25,0.11,0.8,11
Cc1cccc2cc(CN(CC3CCCO3)C(=O)c3ccco3)c(=O)[nH]c12 (stereo unspecified),0.9,34,-0.2,0.7,12
Clc1ccc(Nc2ccc(-n3ccnc3)nn2)cc1Cl,0,100*,-0.44,0,99*
O=C(NCc1ccco1)c1ccccc1Nc1ccc(F)cc1,0.3,89*,-6*,0.1,67*
CCCSc1nc(=O)n2cccc(C)c2n1,0.8,0,0.65,1,19
COc1cccc2c1OC1(C)CC2N(C(=O)c2ccco2)C(=S)N1c1ccc(F)cc1 (stereo unspecified),0.7,32,-0.64,0.7,29
CC(=O)Nc1ccc(Oc2cc(C#N)c(C#N)cc2N2CCCCCC2)cc1,nt,nt,-3.8*,nt,nt
O=C(NCc1ccccc1)c1ccc2nc(-c3ccco3)c(-c3ccco3)nc2c1,0.2,36,-0.29,0.6,77*
CCO[C@H]1OC(C(=O)N2CCN(C)CC2)=C[C@@H](c2ccc3c(c2)OCO3)[C@@H]1CCCO,nt,nt,0.99,nt,nt
Cc1cccc(CC(Cc2nc3ccccc3[nH]2)c2nc3ccccc3[nH]2)c1 (stereo unspecified),0.1,93*,-7.1*,0.1,88*
Cc1ccc(/C=N/NC(=S)NC(C)C)o1,1.1,51*,-0.45,0.5,-11
C=CCc1ccc(OCCOCCOc2ccccc2[N+](=O)[O-])c(OC)c1,0.2,85*,-4.6*,0.1,77*
SMILES,CYP2C9 act,CYP2C19 inh,Cav32 inh,CYP2C19 act,CYP2C9 inh
CCCn1c(SCC(=O)NCCc2ccc(Cl)cc2Cl)n[nH]c1=O,0.6,27,0.085,0.7,35
COc1ccc(OC)c(NC2c3ncccc3C(=O)N2Cc2ccco2)c1 (stereo unspecified),0.7,29,-1.4,0.7,27
NC(=O)CC(NC(=O)c1ccccc1)c1ccc(NCCc2ccc(Cl)cc2)c([N+](=O)[O-])c1 (stereo unspecified),nt,nt,0.0016,nt,nt
COc1ccc(-c2nc(CS(=O)CC(=O)N3CCCC3)c(C)o2)cc1 (stereo unspecified),0.3,21,0.23,0.8,71*
CCOC(=O)N1CCC(NC(=O)c2cc(S(=O)(=O)N3CCOCC3)ccc2F)CC1,0.8,8,1.1,0.9,15
COc1nc(OC)nc(N2CCC(C(=O)NCc3ccc(F)cc3)CC2)n1,1.5,-5,1.4,1.1,-46
CS(=O)(=O)NCc1csc(-c2ccccc2)n1,0.9,5,-1.3,0.9,7
Cc1nc2ccccc2cc1OCc1ccc(Cl)cc1,0.8,1,0.0067,1,25
CCOC(=O)c1cnn(-c2ncnc3sc4c(c23)CCC4)c1N,0.8,11,-0.26,0.9,15
c1ccc(CNc2ncnc3c2cnn3-c2ccccc2)cc1,0.5,13,-0.44,0.9,54*
